# Screening results as filed in PubChem BioAssay.
# CHRM1 PAM: potentiates human M1 receptor response to acetylcholine. P11229. CHO-K1 hM1, Fluo-8 calcium fluorescence, ACh EC20; 0% = ACh EC20, 100% = maximal ACh. activation, % at 3 µM. actives 0.088% (n = 360,000); in the data active means activation above about 19%, passing the limit was not always enough
# Target sequence (P11229 whole entry, looked up): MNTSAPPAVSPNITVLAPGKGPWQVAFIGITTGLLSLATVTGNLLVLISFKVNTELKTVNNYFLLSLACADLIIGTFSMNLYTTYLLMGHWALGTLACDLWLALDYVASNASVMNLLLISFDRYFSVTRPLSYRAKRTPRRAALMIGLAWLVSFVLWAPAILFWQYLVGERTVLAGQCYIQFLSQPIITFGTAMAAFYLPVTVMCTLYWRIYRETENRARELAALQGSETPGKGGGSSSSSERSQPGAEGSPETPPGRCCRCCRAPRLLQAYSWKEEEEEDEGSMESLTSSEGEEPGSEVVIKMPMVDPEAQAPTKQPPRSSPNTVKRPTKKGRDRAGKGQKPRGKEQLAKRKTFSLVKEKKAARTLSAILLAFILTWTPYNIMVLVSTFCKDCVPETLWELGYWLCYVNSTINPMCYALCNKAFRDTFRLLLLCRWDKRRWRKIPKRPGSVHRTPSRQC
# M1 ag parental: counter-screen for M1 agonists: effect in parental CHO-K1 cells. Fluo-8 calcium fluorescence; scaled to maximal ATP response, vehicle zero. activation, % at 3 µM. actives 0.48% (n = 360,000); in the data active means activation above about 15%;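 further: untransfected CHO-K1 host cells lacking M1 receptor as counterscreen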
# CHO-K1 Ca PAM: nonselective activator or artifact in parental CHO-K1 calcium assay | actives 0.02% (n = 360,000) | AID 602247 | activation, % at 3 µM | ATP EC20, Fluo-8 calcium fluorescence; 0% at ATP EC20, 100% at ATP max;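 active means activation above the run cutoff, the mean activation of all test compounds plus 3 SD, cut at about 40% in these data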;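 further: peak over basal fluorescence ratio in a 140 s read after ATP addition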
# M1 ag: activates human CHRM1 receptor; CHO-K1 hM1, Fluo-8 calcium fluorescence, agonist mode; 0% DMSO, 100% acetylcholine EC100; activation, % at 3 µM; actives 0.33% (n = 360,000); AID 588814;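 active means activation above the run's mean compound activation plus 3 SD, cut at about 16% in these data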;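 further: peak over basal fluorescence ratio within a 140 s kinetic read after compound addition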
# M1 antag: human CHRM1 antagonism | P11229 | CHO-K1 hM1, Fluo-8 calcium fluorescence, ACh EC80 antagonist | inhibition, % at 3 µM | actives 1.3% (n = 360,000) | AID 588852;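 active means percent inhibition above its own plate's cutoff, namely the mean of that plate's compound wells plus 3 SD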;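 further: peak over basal fluorescence ratio during 140 s after agonist addition; 0% = ACh EC80 plus DMSO and 100% = DMSO alone without agonist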
# CHO-K1 Ca antag: counter-screen for M1 antagonists: effect in parental CHO-K1 cells; AID 602250; ATP-induced calcium, Fluo-8 fluorescence; inhibition, % at 3 µM; actives 0.6% (n = 360,000);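 active means inhibition above a per-plate cutoff, the plate's mean sample inhibition plus 3 SD, cut at about 24% in these data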;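 further: 0% = DMSO plus EC80 ATP and 100% = DMSO alone without ATP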
# * = called active by the depositor. Shown are actives, neighbours in structure and some others; about 2.4% of the full set was active somewhere.
SMILES,CHRM1 PAM,M1 ag parental,CHO-K1 Ca PAM,M1 ag,M1 antag,CHO-K1 Ca antag
COC(=O)CN1C(=O)CSc2ccc(S(=O)(=O)N3CCC(C)CC3)cc21,5,0,14,-5,-8,6
O=C1CC(=C(c2ccccc2)c2ccccc2)C(=O)N1CCCCN1CCN(c2cccc(Cl)c2)CC1,-8,0,11,7,39*,-2
Cc1ccc(-c2nc(P(=O)(c3ccccc3)c3ccccc3)c(N3CCOCC3)o2)cc1,10,0,17,-5,-10,-3
CN(C)CC/C=C1/c2ccc(F)cc2Sc2ccc(Cl)cc21,-25,7,22,-6,100*,-11
COc1cc2c3c(c1)c(N=NC(N)=S)c(O)n3C(C)(C)C=C2C,17,0,-19,-3,33*,-9
Cn1c(N)nc(N)c(NC=O)c1=O,2,0,11,-2,-4,2
CN(C)C=Nc1nonc1-c1ccccc1,3,1,2,-4,-6,-10
Fc1c(F)c(F)c(CSc2nc3ccccc3[nH]2)c(F)c1F,-3,1,10,-3,5,-7
O=C1/C(=C/c2ccccc2)CCc2ccc(Cl)nc21,6,-1,20,-8,-13,-14
Cc1ccc(-n2cc(-c3ccccc3)c3c(N4CCOCC4)ncnc32)cc1,-12,4,-4,-3,43*,7
Cc1nc2ccc(NC(=S)NC3CC3)cc2nc1C,-5,0,-15,-5,9,27*
CC(=O)NC(Cc1ccccc1C)C(=O)NC1CCN(C(=O)c2cccc(C)c2)CC1 (stereo not given),2,0,14,-2,-5,-11
CC(C)(C)C(=O)N1CCN(c2ccnc3cc(Cl)ccc23)CC1,6,1,-24,-3,-10,6
CC(C)CN1C(=O)c2ccc(C(=O)Nc3ccncc3)cc2C1=O,-7,18*,0,1,9,-16
O=C(COC(=O)CC1SC(N2CCCC2)=NC1=O)Nc1c(F)c(F)c(F)c(F)c1F (stereo not given),20,0,6,6,-6,-5
CCc1cccc2c1NC(=O)C21OCCO1,11,0,8,5,-6,-4
CC(=O)c1ccc(NC(=O)Nc2ccc(Br)cc2C)cc1,-10,4,19,3,31*,-13
CN1CCCC(C#CC(O)(c2ccccc2)c2ccccc2)C1 (stereo not given),-35,0,3,-13,99*,-2
CCC1Oc2ccc(C)cc2N(CC(=O)N(Cc2ccc(C)o2)C2CC(C)(C)NC(C)(C)C2)C1=O (stereo not given),-10,1,16,-2,29*,-7
Cc1ccc(Cl)cc1NC(=S)NCCCSC1CCCCC1,-15,5,-3,-4,37*,7
CC(C)(C)NC(=O)NC(=O)COC(=O)c1ccc(OC(F)(F)F)cc1,1,0,3,-7,-4,-2
Cc1cc(=O)n2nc(N3CCCC(C(=O)N4CCc5ccccc54)C3)sc2n1 (stereo not given),-23,-1,-5,-6,97*,5
CCn1c(COc2cccc(C)c2C)nnc1SCC(=O)Nc1cc(C)on1,12,18*,7,-5,-1,2
OCC1(CCc2ccccc2)CCCN(C/C=C/c2ccccc2)C1 (stereo not given),-25,0,-9,-9,35*,-9
CC(C)CCN(C(=O)c1cn2ccccc2n1)c1c(N)n(Cc2ccccc2)c(=O)[nH]c1=O,8,1,5,-1,-11,-1
CCOC(=O)C1CCCN(CC(=O)c2ccc(F)cc2)C1 (stereo not given),-20,6,-1,65*,57*,1
CC1CCCC(C)N1C(=O)c1ccc(S(=O)(=O)NCc2ccco2)cc1 (stereo not given),2,19*,19,0,-2,-6
O=C(Nc1cccc(Br)c1)c1ccc(Cl)c(S(=O)(=O)N2CCOCC2)c1,-28,14,-13,1,43*,5
COc1ccc(OC)c(S(=O)(=O)N2CCCC2C(=O)NC(C)c2ccccc2)c1 (stereo not given),8,1,20,-4,-9,-10
COc1ccc(N/C(N)=N/c2nc(C)cc(C)n2)cc1,-14,7,-5,-6,21,19
